Conditions in all cases: primary human HUVEC with PBMC; actives raise or lower the signal
Read-out in assay [1]: Monocyte Chemoattractant Protein-1 (MCP1), CCL2 (gene 6347)
In words: BSK_LPS_MCP1: BioMAP Diversity Plus: LPS Assay for Monocyte Chemoattractant Protein-1 (MCP1) Biomarker Activity (AID 2283081).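 As to AC50: co-culture stimulated with LPS; secreted MCP-1 protein quantified by ELISA in culture supernatant.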 The procedure, abridged: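 Secreted MCP-1 read by ELISA at 24 h post-dosing in an LPS-activated co-culture of endothelial cells with peripheral blood mononuclear cells. Fits run in both directions, DMSO as baseline; parallel SRB staining tracks overt cytotoxicity.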

A short description of assay [2]: BSK_LPS_PGE2: BioMAP Diversity Plus: LPS Assay for Prostaglandin E2 (PGE2) Biomarker Activity (AID 2283082).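 As to AC50: secreted prostaglandin E2 measured by ELISA in LPS-stimulated co-culture.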 A digest of the protocol:
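Primary human endothelial cells and blood mononuclear cells, co-cultured with LPS, receive test chemical; PGE2 ELISA follows at 24 h, with SRB-stained parallel cultures flagging cytotoxicity.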

Read-out in assay [3]: Macrophage colony-stimulating factor (MCSF), CSF1 (gene 1435)
In words: BSK_LPS_MCSF: BioMAP Diversity Plus: LPS Assay for Macrophage colony-stimulating factor (MCSF) Biomarker Activity (AID 2283083). A digest of the protocol: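 Bidirectional fitting against DMSO was applied to M-CSF levels read by ELISA at 24 h post-dose. The system pairs human umbilical vein endothelium with peripheral blood mononuclear cells; parallel SRB staining tracked cytotoxicity.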

Read-out in assay [4]: Tissue Factor, F3 (gene 2152)
In words: BSK_LPS_TissueFactor: BioMAP Diversity Plus: LPS Assay for Tissue Factor Biomarker Activity (AID 2283084). The procedure, abridged: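 Compound was added to an endothelial cell/PBMC co-culture, and after 24 h tissue factor (CD142) was read by ELISA. Gain or loss of signal was fitted against a DMSO baseline, and parallel SRB staining (560 nm) tracked overt cytotoxicity.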

Read-out in assay [5]: Tumor necrosis factor (Homo sapiens) (UniProt P01375)
In words: BSK_LPS_TNFa: BioMAP Diversity Plus: LPS Assay for Tumour Necrosis Factor alpha (TNFa) Biomarker Activity (AID 2283085).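 As to AC50: TNFa protein level quantified by ELISA in the co-culture.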 A digest of the protocol:
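ELISA-based TNFa endpoint in a human endothelial–PBMC co-culture sampled 24 h post-exposure. Curves were fitted in both directions using DMSO as baseline of activity.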

Read-out in assay [6]: Vascular cell adhesion molecule 1 (VCAM1), VCAM1 (gene 7412)
In words: BSK_LPS_VCAM1: BioMAP Diversity Plus: LPS Assay for Vascular cell adhesion molecule 1 (VCAM1) Biomarker Activity (AID 2283086). The procedure, abridged:
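Measured by ELISA: VCAM-1 in LPS-activated HUVEC/PBMC co-cultures 24 h after treatment. Values reflect bidirectional fitting with DMSO as baseline.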

Read-out in assay [7]: CD38, CD38 (gene 952)
Description: BSK_SAg_CD38: BioMAP Diversity Plus: SAg Assay for CD38 Biomarker Activity (AID 2283087). A digest of the protocol:
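Measures CD38 on a human endothelial/PBMC co-culture driven by SEB and TSST-1, 24 h after compound exposure, using ELISA with fluorescence detection; DMSO defines baseline for bidirectional curve fitting.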

Read-out in assay [8]: CD69, CD69 (gene 969)
Description: BSK_SAg_CD69: BioMAP Diversity Plus: SAg Assay for CD69 Biomarker Activity (AID 2283089).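 As to AC50: cell surface CD69 protein quantified by ELISA with fluorescence detection.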 The procedure, abridged:
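Endothelial/PBMC co-culture; chemical added; 24 h incubation; CD69 ELISA with fluorescence detection; bidirectional fit vs DMSO.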

Read-out in assay [9]: Monocyte Chemoattractant Protein-1 (MCP1), CCL2 (gene 6347)
Description: BSK_SAg_MCP1: BioMAP Diversity Plus: SAg Assay for Monocyte Chemoattractant Protein-1 (MCP1) Biomarker Activity (AID 2283090). A digest of the protocol: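 Values derive from bidirectional fitting of ELISA-measured MCP1 against DMSO controls. Readings were taken 24 h after dosing human vascular endothelial cells co-cultured with peripheral blood mononuclear cells under superantigen stimulation.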

Read-out in assay [10]: CD40, CD40 (gene 958)
Description: BSK_SAg_CD40: BioMAP Diversity Plus: SAg Assay for CD40 Biomarker Activity (AID 2283088). The procedure, abridged: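 CD40 is measured by fluorescence ELISA in an endothelial/PBMC primary human co-culture at 24 h post-dose. Fitting is bidirectional, DMSO baseline. Parallel SRB staining (560 nm) flags cytotoxicity.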

Active and inactive are the calls of the source. The calls were made as follows: active = hit-call score of the fitted dose curve at least 0.9, where 1 is the maximum; inactive = score below 0.9.

Here are results for 22 molecules from PubChem BioAssay (EPA / NIEHS).

Sequence of Tumor necrosis factor (Homo sapiens) (P01375 whole entry, looked up): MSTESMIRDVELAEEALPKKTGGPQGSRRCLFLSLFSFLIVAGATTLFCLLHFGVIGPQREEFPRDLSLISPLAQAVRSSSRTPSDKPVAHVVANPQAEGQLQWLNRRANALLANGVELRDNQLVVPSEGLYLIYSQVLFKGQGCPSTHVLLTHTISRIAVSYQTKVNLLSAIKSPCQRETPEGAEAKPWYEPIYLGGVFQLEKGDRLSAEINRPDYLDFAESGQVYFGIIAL

Take `Cc1cccc(Nc2cc(Cl)nc(SCC(=O)O)n2)c1C`: the outcome in assay [1], in assay [2], in assay [3], in [4], in assay [5] and in [6] was inactive. Also, the outcome in [7], in [8] and in [9] was inactive.
As to `Cc1ccc(N(C)C)cc1`, the result in [1], in assay [3], in assay [4], in assay [5], in [6] and in assay [7] was inactive. Also, the outcome in [10], in [8] and in [9] was inactive.
As for `COc1cc(-c2nc(NC(=O)c3cc4cc(C)cc(C)c4n3CC(=O)O)sc2CCC2CCCCC2)c(OC)cc1Cl`, the AC50 – broadly, the concentration at which the activity in the assay is half-maximal – in assay [1] is 3.25 µM (active); in [2], 3.97 µM (active); in [3] it was 4.31 µM (active); in [4], 6.36 µM (active); in [5], 10 µM (active); in [6] it was 5.07 µM (active). The results for the AC50 in assay [7], in [8] and in assay [9] were 3.43 µM (active), 3.95 µM (active) and 2.78 µM (active), respectively.
Turning to `CCCCCCCCCCCCCO`, the result in [1], in assay [2], in [3], in assay [4], in [5] and in assay [8] was inactive. Also, the AC50 is 34.7 µM (active) in [6], 31.1 µM (active) in [7] and 31.5 µM (active) in [9].
`CC(CO)OC(C)CO` (centres undefined) (tested in a mixture with another compound): the outcome in assay [1], in assay [2], in assay [3], in [4], in [5] and in assay [6] was inactive. The result in [7], in [8] and in assay [9] was inactive.
Turning to `CC(=O)OC/C=C(\C)CCC=C(C)C`, the result in [1], in [3], in [4], in assay [5], in assay [6] and in assay [7] was inactive. The outcome in [10], in assay [8] and in assay [9] was inactive.
Take `CC1=C(/C=C/C(C)=C/C=C/C(C)=C/CO)C(C)(C)CCC1`: the result in assay [1] and in [4] was inactive. Moreover, the AC50 in assay [3] is 8.45 µM (active); in [5], 5.39 µM (active); in assay [6], 30.5 µM (active); in assay [7] it was 32.7 µM (active); in assay [10], 26.4 µM (active); in assay [8] it was 20.9 µM (active). The AC50 in assay [9] was 20.9 µM (active).
Turning to `c1cc(-c2ccncc2)ccn1`, the outcome in assay [1], in assay [3], in [4], in assay [5], in assay [6] and in assay [7] was inactive. Moreover, the outcome in assay [10], in assay [8] and in [9] was inactive.
With `Cc1c(C(=O)O)c(O)cc2c1C(=O)c1c(O)c([C@@H]3O[C@H](CO)[C@@H](O)[C@H](O)[C@H]3O)c(O)c(O)c1C2=O`, the result in assay [1], in assay [3], in assay [4], in assay [5], in assay [6] and in assay [7] was inactive. For the same molecule, the outcome in assay [10], in [8] and in assay [9] was inactive.
On to `CNCc1cc(F)ccc1Oc1ccc(Cl)c(Cl)c1`, for which the AC50 in assay [1] is 26.2 µM (active); in assay [5], 0.461 µM (active); in assay [7], 28.5 µM (active); in [8] it was 26.3 µM (active); in assay [9] it was 26.4 µM (active). Moreover, the result in [2], in assay [3], in assay [4] and in assay [6] was inactive.
Turning to `CN1CCN(Cc2cc(-c3ccc4[nH]c(=O)oc4c3)co2)[C@@H](c2ccc(F)cc2)C1`, the AC50 in [1] is 22.5 µM (active); in [7] it was 31.5 µM (active); in [8], 17.6 µM (active); in assay [9], 11.5 µM (active). The result in assay [2], in [3], in assay [4] and in [5] was inactive.
For the molecule `CCc1c(C(=O)NN2CCCCC2)nn(-c2ccc(Cl)cc2Cl)c1-c1ccc(Br)cc1`, the AC50 in assay [1] is 8.8 µM (active); in assay [2] it was 15.3 µM (active); in [3] it was 20 µM (active); in assay [6], 6.19 µM (active); in [7], 11.5 µM (active); in assay [8], 10.3 µM (active). The AC50 in assay [9] was 8.24 µM (active). Moreover, the result in [4] and in [5] was inactive.
`COc1cc(C=O)ccc1O`: the outcome in [1], in assay [3], in assay [4], in [5], in [6] and in [7] was inactive. Besides, the outcome in [10], in assay [8] and in assay [9] was inactive.
For the molecule `Nc1nc(N)c2nc(CNc3ccc(C(=O)N[C@@H](CCC(=O)O)C(=O)O)cc3)cnc2n1`, the outcome in [1], in assay [3], in assay [4], in [5], in assay [6] and in [7] was inactive. Further, the outcome in assay [10], in assay [8] and in assay [9] was inactive.
For the molecule `Cc1cccc(C)c1O`, the result in assay [1], in assay [3], in assay [4], in [5], in assay [6] and in assay [7] was inactive. For the same molecule, the outcome in [10], in assay [8] and in assay [9] was inactive.
As to `CCCCCCCCCCCCCCCCCC(=O)O`, the outcome in assay [1], in assay [2], in assay [3], in assay [4], in [6] and in assay [7] was inactive. Further, the outcome in [8] and in assay [9] was inactive. The AC50 in assay [5] was 4.09 µM (active).
Take `Cc1nc(-c2ccc3c(c2)CCN(CCC2CCC(NC(=O)/C=C/c4ccc(F)cc4)CC2)CC3)no1` (centres undefined): the result in assay [1], in assay [4], in assay [5], in [8] and in [9] was inactive. In addition, the AC50 is 1.45 µM (active) in assay [2], 9.3 µM (active) in assay [3], 9.3 µM (active) in assay [6] and 9.3 µM (active) in assay [7].
In the case of `FC(F)(F)C(F)(F)C(F)(F)C(F)(F)C(F)(F)C(F)(F)CCI`, the outcome in assay [1], in assay [3], in [4], in [5], in [6] and in assay [7] was inactive. Besides, the result in assay [10], in assay [8] and in [9] was inactive.
As to `CCNc1cccc(C)c1`, the result in [1], in assay [3], in [4], in assay [5], in assay [6] and in assay [7] was inactive. Further, the outcome in assay [8] and in assay [9] was inactive.
Consider `Clc1cc(Cl)c(Cl)cc1Cl`, for which the outcome in assay [1], in assay [3], in assay [4], in assay [5], in assay [6] and in [7] was inactive. In addition, the outcome in assay [8] and in assay [9] was inactive.
For the molecule `Cc1cc(=O)[nH]c(=S)[nH]1`, the result in [1], in assay [3], in assay [4], in [5], in assay [6] and in assay [7] was inactive. Further, the outcome in [10], in assay [8] and in assay [9] was inactive.
Regarding `CCCCCCCCCCO`, the result in assay [1], in assay [3], in assay [5], in assay [6], in assay [7] and in assay [8] was inactive. In addition, the outcome in assay [9] was inactive. The AC50 in [4] is 0.152 µM (active).
